Test [1] concerns Plasmodium falciparum Sir2 (PF13_0152, Sir2A). The experiment in a line: pfSir2 binders on small-molecule microarrays, primary screen, biochemical, small-molecule microarray, 635 nm fluorescence (AID 1098).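 Also: score merges spot fluorescence intensity with its signal-to-noise ratio.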 As to conditions: small-molecule microarray binding, fluorescence 635 nm; higher = more signal.
Test [2] in a line: small-molecule microarray binders of probe aDKK1, primary screen, biochemical, biotinylated probe, 635/667 nm fluorescence (AID 1099).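 Also: score merges 667nm spot fluorescence with signal to noise across triplicate slides.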 Particulars: higher = more signal.
Test [3] is described as follows: small-molecule microarray binders of probe aCHRDL2, primary screen, biochemical, biotinylated probe, 635/667 nm fluorescence (AID 1100). As to conditions: higher = more signal.
Test [4] is described as follows: splicing luciferase reporter signal modulators, primary screen, spliceosome inhibition project, cell-based, HEK293, splice +/- reporter (AID 1101).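 Also: HEK293 cells carrying a splicing-competent luciferase reporter gene; test concentration not given here.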 Particulars: luminescence, 24 h, higher = more signal, called active from +8 up or from −8 down. Background: In a reporter assay the amount or activity of a reporter protein is the signal.
Test [5] has as its target Fibroblast growth factor 10 (Homo sapiens) (UniProt O15520). The experiment in a line: FGF10 binders on small-molecule microarrays, primary screen, biochemical, small-molecule microarray, 635 nm fluorescence (AID 1102). As to conditions: FGF10 binding, fluorescence 635 nm, higher = more signal.
For test [6], the system named is glycogen synthase kinase-3 (GSK3A per assay name; protocol says GSK3B). Nature of the test: GSK3 binders on small-molecule microarrays, primary screen, biochemical, small-molecule microarray, 635 nm fluorescence, GSK3A (AID 1103). Also: the record names both GSK3A and GSK3B. Particulars: small-molecule microarray binding, fluorescence 635 nm; higher = more signal.
The target of test [7] is Epidermal growth factor receptor (Homo sapiens) (UniProt P00533). Nature of the test: EGFR binders on small-molecule microarrays, primary screen, biochemical, small-molecule microarray, 635 nm fluorescence (AID 1104).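 Also: score merges 667 nm emission intensity with spot signal to noise over triplicate slides.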 As to conditions: EGFR binding, higher = more signal.
Epidermal growth factor receptor (Homo sapiens), sequence (P00533 whole entry, looked up): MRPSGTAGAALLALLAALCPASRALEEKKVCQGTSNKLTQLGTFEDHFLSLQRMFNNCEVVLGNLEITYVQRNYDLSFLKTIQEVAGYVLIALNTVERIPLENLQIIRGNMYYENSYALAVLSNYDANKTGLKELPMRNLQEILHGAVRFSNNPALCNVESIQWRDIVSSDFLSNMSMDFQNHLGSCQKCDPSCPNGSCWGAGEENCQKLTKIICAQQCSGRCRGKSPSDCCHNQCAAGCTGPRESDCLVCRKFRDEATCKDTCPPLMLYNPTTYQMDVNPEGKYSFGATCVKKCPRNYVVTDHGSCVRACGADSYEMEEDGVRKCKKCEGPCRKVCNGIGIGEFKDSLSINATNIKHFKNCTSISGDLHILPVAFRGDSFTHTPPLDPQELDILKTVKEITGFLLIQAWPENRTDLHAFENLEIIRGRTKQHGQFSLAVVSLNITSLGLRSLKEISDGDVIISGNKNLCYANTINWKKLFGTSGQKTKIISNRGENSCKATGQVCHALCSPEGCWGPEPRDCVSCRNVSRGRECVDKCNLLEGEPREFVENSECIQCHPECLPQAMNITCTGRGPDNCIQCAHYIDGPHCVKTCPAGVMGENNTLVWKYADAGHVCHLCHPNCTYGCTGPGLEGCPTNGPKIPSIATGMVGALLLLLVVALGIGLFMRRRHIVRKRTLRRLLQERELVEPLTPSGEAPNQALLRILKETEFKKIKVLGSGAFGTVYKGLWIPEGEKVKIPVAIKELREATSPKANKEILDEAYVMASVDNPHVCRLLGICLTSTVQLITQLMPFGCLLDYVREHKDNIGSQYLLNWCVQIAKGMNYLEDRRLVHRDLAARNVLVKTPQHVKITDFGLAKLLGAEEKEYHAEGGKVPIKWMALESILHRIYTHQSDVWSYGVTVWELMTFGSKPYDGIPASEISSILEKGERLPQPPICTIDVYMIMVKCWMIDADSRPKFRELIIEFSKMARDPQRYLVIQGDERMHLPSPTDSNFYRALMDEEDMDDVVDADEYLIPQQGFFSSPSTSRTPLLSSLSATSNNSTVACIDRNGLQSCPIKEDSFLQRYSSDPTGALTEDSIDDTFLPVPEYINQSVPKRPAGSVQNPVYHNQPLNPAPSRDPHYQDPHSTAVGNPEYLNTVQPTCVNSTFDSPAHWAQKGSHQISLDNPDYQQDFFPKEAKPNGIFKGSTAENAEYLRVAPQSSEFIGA
Test [8] deals with Follistatin-related protein 3 (Homo sapiens) (UniProt O95633). The experiment in a line: FSTL3 binders on small-molecule microarrays, primary screen, biochemical, small-molecule microarray, 635 nm fluorescence (AID 1105).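 Also: score merges emission near 667 nm and signal to noise per printed spot across three slides.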 As to conditions: FSTL3 binding, higher = more signal.
Follistatin-related protein 3 (Homo sapiens), sequence (O95633 whole entry, looked up): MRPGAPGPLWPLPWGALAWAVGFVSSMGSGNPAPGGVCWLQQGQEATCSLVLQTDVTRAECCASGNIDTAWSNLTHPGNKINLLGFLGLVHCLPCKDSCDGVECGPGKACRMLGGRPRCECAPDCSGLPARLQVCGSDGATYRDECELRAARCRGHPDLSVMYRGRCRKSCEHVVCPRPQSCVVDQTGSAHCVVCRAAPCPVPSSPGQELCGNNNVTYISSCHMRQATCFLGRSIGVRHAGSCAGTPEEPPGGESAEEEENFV
Test [9] addresses Dickkopf-related protein 1 (Homo sapiens) (UniProt O94907). The experiment in a line: DKK1 binders on small-molecule microarrays, primary screen, biochemical, small-molecule microarray, 635 nm fluorescence scan (AID 1106).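 Also: score merges emission near 667 nm with signal to noise over three replicate slides.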 Particulars: DKK1 binding, higher = more signal.
Test [10] deals with Inhibin beta A chain (activin A). Nature of the test: INHBA (activin A) binders on microarrays, primary screen, biochemical, small-molecule microarray, 635 nm fluorescence scan (AID 1107).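 Also: mouse activin A protein probed at 4.33 µg/mL on printed slides; score merges bound-protein fluorescence near 667 nm with spot signal-to-noise.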 As to conditions: small-molecule microarray binding, higher = more signal.
In test [11] the test system is Human papillomavirus type 1a protein E7 (residues 44-93). Nature of the test: HPV1a E7 fragment binders on microarrays, primary screen, biochemical, small-molecule microarray, residues 44-93, 635 nm fluorescence (AID 1108).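 Also: E7 fragment applied at 1 µg/mL in TBST for 1 h at 4 C; score combines spot fluorescence with its signal to noise ratio.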 As to conditions: small-molecule microarray binding, fluorescence 635 nm; higher = more signal.
A short description of test [12]: modulators of HCV replicon luciferase signal, primary screen, HCV replication inhibitor project, Huh7 cells, luciferase reporter (AID 1109).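 Also: huh7 hepatoma cells harbouring a luciferase neomycin HCV replicon reporter; luciferase luminescence as measure of HCV replicon replication; test concentration not given here.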 As to conditions: 48 h, higher = more signal. In general terms: Replicon systems follow genome replication, usually without infectious particles.
In test [13] the target is Left-right determination factor 2 (Homo sapiens) (UniProt O00292). The experiment in a line: LEFTY2 binders on small-molecule microarrays, primary screen, biochemical, small-molecule microarray, 635 nm fluorescence scan (AID 1110). Particulars: LEFTY2 binding, higher = more signal.
Left-right determination factor 2 (Homo sapiens), sequence (O00292 whole entry, looked up): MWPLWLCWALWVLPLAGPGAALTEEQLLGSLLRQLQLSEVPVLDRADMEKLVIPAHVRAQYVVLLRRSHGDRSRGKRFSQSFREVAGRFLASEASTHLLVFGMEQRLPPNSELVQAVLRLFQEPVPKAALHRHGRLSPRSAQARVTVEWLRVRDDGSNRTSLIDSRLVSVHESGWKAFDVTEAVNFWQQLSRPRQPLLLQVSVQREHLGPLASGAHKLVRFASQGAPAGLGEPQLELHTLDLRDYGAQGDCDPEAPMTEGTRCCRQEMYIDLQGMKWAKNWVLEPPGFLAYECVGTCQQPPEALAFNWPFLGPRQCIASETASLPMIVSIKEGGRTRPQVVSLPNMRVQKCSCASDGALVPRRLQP
Test [14] concerns the target Calmodulin-1 (Homo sapiens) (UniProt P0DP23). Nature of the test: CALM1 binders on microarrays, EGTA buffer, profiling panel, biochemical, small-molecule microarray, Cy5-labelled CALM1 (AID 1111).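 Also: labelled calmodulin applied in Tris saline Tween buffer holding calcium plus EGTA and DTT.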 Particulars: Cy5-CALM1 binding fluorescence, higher = more signal.
For test [15] the target is unchanged. Nature of the test: calcium-bound CALM1 binders on microarrays, profiling panel, artefact control for SMM control-protein annotation, biochemical, small-molecule microarray, Cy5-labelled CALM1, plus calcium (AID 1112).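 Also: score merges spot fluorescence with signal to noise from triplicate slides.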 As to conditions: Cy5-CALM1 binding fluorescence, higher = more signal.
Test [16] can be described thus: small-molecule microarray binders of probe aWnt5a, primary screen, biochemical, biotinylated probe, 635/667 nm fluorescence (AID 1113).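 Also: score merges 667 nm fluorescence intensity with signal-to-noise per printed feature.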 As to conditions: higher = more signal.
A short description of test [17]: small-molecule microarray binders of probe aShh, primary screen, biochemical, biotinylated probe, 635/667 nm fluorescence (AID 1114).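 Also: probe is biotin-labelled aShh protein from a stem cell growth factor screen; measures binding of labelled protein to compounds printed on the slide; score merges feature fluorescence at 667 nm with signal-to-noise.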 As to conditions: higher = more signal.
Test [18] is described as follows: small-molecule microarray binders of probe aNog, primary screen, biochemical, biotinylated probe, 635/667 nm fluorescence (AID 1115).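 Also: probe is biotinylated aNog protein used at 0.15 µg/mL for 1 h at 4 C; z-score combines 667 nm fluorescence of each spot with its signal to noise.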 Particulars: higher = more signal.
Test [19] has as its target Torsin-1A-interacting protein 1 (Homo sapiens) (UniProt Q5JTV8). Nature of the test: LAP1 binders from COS7 cell lysate, primary screen, small-molecule microarray, 635/667 nm fluorescence (AID 1116). Particulars: COS7-hLAP1 lysate binding, 635 nm fluorescence, higher = more signal.
The target of test [20] is Alpha-bungarotoxin (Bungarus multicinctus) (UniProt P60615). Nature of the test: alpha-bungarotoxin binders on microarray, profiling panel, artefact control for SMM control protein annotation, biochemical, small-molecule microarray, Alexa647 label, 635/667 nm fluorescence (AID 1117). Particulars: alpha-BTX-A647 binding fluorescence, higher = more signal.
Alpha-bungarotoxin (Bungarus multicinctus), sequence (P60615 whole entry, looked up): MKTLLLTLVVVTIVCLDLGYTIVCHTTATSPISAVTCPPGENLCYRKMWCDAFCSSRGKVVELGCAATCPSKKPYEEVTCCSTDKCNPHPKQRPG

SMILES strings stand for the structures. The source made the active and inactive calls.

Torsin-1A-interacting protein 1 (Homo sapiens), sequence (Q5JTV8 whole entry, looked up): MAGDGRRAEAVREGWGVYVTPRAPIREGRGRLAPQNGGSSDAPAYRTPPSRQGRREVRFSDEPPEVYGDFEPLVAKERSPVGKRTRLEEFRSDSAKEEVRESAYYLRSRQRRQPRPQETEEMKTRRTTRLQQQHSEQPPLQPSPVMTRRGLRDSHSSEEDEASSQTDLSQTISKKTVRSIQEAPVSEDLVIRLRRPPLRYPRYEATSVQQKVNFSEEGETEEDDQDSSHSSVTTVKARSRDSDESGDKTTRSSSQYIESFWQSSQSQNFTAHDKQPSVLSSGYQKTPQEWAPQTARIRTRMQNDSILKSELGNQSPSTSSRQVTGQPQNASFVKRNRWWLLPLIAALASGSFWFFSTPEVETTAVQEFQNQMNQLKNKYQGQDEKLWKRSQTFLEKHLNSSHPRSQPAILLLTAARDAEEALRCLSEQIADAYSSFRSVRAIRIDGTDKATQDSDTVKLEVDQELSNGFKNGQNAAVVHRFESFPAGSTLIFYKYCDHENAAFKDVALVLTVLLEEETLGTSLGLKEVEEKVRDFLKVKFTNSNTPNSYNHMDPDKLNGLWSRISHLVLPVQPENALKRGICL
Dickkopf-related protein 1 (Homo sapiens), sequence (O94907 whole entry, looked up): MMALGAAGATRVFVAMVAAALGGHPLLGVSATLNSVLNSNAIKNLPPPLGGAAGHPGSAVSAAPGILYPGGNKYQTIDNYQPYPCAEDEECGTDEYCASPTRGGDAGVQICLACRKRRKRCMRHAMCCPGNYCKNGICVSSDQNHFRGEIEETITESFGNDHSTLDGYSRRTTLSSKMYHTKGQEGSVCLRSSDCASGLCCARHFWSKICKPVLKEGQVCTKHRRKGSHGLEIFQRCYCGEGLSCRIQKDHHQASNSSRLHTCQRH
Fibroblast growth factor 10 (Homo sapiens), sequence (O15520 whole entry, looked up): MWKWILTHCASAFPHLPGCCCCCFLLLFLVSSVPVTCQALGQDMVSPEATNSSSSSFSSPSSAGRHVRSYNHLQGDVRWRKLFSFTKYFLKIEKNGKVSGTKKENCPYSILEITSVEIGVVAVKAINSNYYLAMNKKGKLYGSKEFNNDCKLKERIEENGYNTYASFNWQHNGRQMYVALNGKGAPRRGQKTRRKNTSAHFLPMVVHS

Take `CC(C)NC(=O)[C@@]1(Cc2ccccc2I)c2ccccc2C(=O)N(Cc2ccccc2)[C@H]1c1ccc(CO)cc1`: the composite z-score in [1] came to 1.45; in test [2], 0.461; in [3], 0.715; in [5], 0.954; in test [6], 1.28; in test [7], 0.136. For the same compound, the composite z-score came to 1.09 in test [8]; 0.0622 in [9]; 0.315 in test [10]; 0.997 in [11]; 0.337 in test [13]; 0.447 in test [14]. Further, the composite z-score in [15] was -0.726; in test [16], 0.0438; in [17] it was -0.0503; in [18], -0.422; in test [19], 0.568; in test [20] it was 1.4. The z-score in [4] was -0.227 (inactive); in test [12], -1.09.
Take `COC(=O)[C@@]1(Cc2ccccc2)N=C(c2ccc(OCCCO)cc2)O[C@H]1c1ccccc1N=[N+]=[N-]`: the composite z-score in [1] was 1.38; in [2] it was 0.0861; in [3] it was 0.657; in [5], 0.883; in test [6], 0.887; in test [7], -0.003. For the same compound, the composite z-score in [8] was 0.848; in test [9] it was 0.425; in test [10], 1.23; in [11], 1.33; in [13], 0.241; in test [14] it was -0.203. The composite z-score in [15] was -1.07; in test [16] it was -0.0405; in [17] it was 0.297; in [18], 0.781; in [19], 2.83; in [20], 0.778. In addition, the z-score in [4] was -0.384 (inactive); in [12], -0.749.
Regarding `O=C1O[C@H](c2ccccc2)[C@H](c2ccccc2)N2[C@H]1[C@@H](C(=O)O)[C@]1(C(=O)Nc3ccc(C#CC4=CCCCC4)cc31)[C@H]2c1ccc(OCCO)cc1`, the composite z-score in test [1] is 1.43; in test [2] it was -0.211; in [3], -0.701; in test [5] it was 1.25; in test [6], 1.28; in [7], 0.58. Moreover, the composite z-score in test [8] turned out to be 1.42; in test [9] it was 0.765; in test [10], 0.302; in test [11], 1.22; in test [13] it was 0.659; in [14] it was 0.447. The composite z-score is 0.166 in test [15]; 0.055 in test [16]; -0.304 in test [17]; 1.17 in test [18]; 1.09 in test [19]; 2.81 in test [20]. In addition, the z-score in test [4] was -0.248 (inactive); in test [12], -1.69.
`COc1ccc(CCNC(=O)[C@@]2(c3ccc([N+](=O)[O-])cc3)CC(=O)N(CC34CC5CC(CC(C5)C3)C4)[C@@H]2c2ccc(CO)cc2)cc1`: the composite z-score was found to be 1.06 in test [1]; 1.38 in test [2]; 0.764 in [3]; 0.76 in test [5]; 1.07 in test [6]; 0.453 in [7]. The composite z-score in [8] is 1.03; in test [9], 0.828; in test [10] it was 0.432; in test [11], 1.42; in [13], 0.614; in test [14], 0.581. The composite z-score in [15] is 0.084; in test [16] it was -0.0202; in test [17], 0.2; in test [18] it was -0.0281; in test [19] it was 0.299; in [20], 0.155. For the same compound, the z-score in test [4] was 0.539 (inactive); in [12] it was -3.38.
Regarding `O=C1OCCC/C=C\[C@H]2OC34C=CCN(Cn5nnc6ccccc65)C(=O)[C@H]3N(CCCCCO)C(=O)[C@@H]4C12` (stereo not given in full), the composite z-score in [1] was 0.957; in [2], -0.118; in [3], 0.584; in test [5], -1.08; in test [6], -1.7; in [7], -0.97. In addition, the composite z-score in [8] was -0.751; in [9], -1.45; in test [10], 0.702; in test [11], -0.921; in test [13], -1.5; in test [14] it was -0.709. The composite z-score was -0.388 in test [15]; -0.175 in test [16]; -0.0035 in test [17]; -0.0894 in test [18]; -0.118 in test [19]; -0.697 in test [20]. Also, the z-score in test [4] is -0.586 (inactive); in test [12], 0.0311.
In the case of `CC(C)(C)N1CC=CC23O[C@@H]4C=CCOC(=O)[C@@H]4[C@H]2C(=O)N(CCCCCO)[C@@H]3C1=O` (stereo not given in full), the composite z-score is 1.12 in test [1]; -0.275 in test [2]; 0.0408 in test [3]; -0.804 in [5]; -1.54 in [6]; -1.63 in test [7]. Besides, the composite z-score in test [8] is -1.67; in test [9], -0.499; in test [10], -0.0694; in [11], -1.2; in test [13] it was -0.788; in test [14], -0.821. Besides, the composite z-score in [15] is -0.0669; in test [16], -0.169; in [17], -0.221; in test [18] it was 1.03; in [19], 2.1; in [20], -1.45. The z-score is -0.018 (inactive) in [4] and -0.394 in [12].
Regarding `CCOC(=O)C[C@H]1[C@H](OC(=O)c2ccccc2-c2ccccc2)[C@@H](NC(=O)c2ccc3ccccc3c2)c2cc(OCCCO)ccc2N1C(=O)c1ccc2ccccc2n1`, the composite z-score in [1] was -0.0144; in test [2] it was -0.228; in test [3] it was -0.154; in test [5], 0.533; in test [6], 0.119; in test [7], 0.289. Also, the composite z-score is 0.521 in test [8]; -0.0224 in test [9]; 0.282 in test [10]; 1.12 in [11]; 0.043 in test [13]; 0.0796 in [14]. Also, the composite z-score was -0.122 in test [15]; -0.0441 in test [16]; -0.214 in test [17]; -0.364 in [18]; 0.4 in test [19]; 0.164 in test [20]. The results for the z-score in test [4] and in [12] were 0.411 (inactive) and -1.08, respectively.
With `CN(C)C(=O)[C@]1(CCC(=O)OC(C)(C)C)N=C(c2ccc(OCCCO)cc2)O[C@@H]1c1ccccc1N=[N+]=[N-]`, the composite z-score in [1] was 1.44; in [2], 0.533; in test [3], 0.863; in test [5], 1.25; in test [6], 1.33; in test [7], 0.17. Also, the composite z-score was 0.644 in test [8]; -0.394 in [9]; 0.252 in test [10]; 1.54 in test [11]; -0.12 in [13]; 1.22 in test [14]. For the same compound, the composite z-score in [15] was 0.463; in test [16], 0.173; in [17], 0.14; in test [18], 1.02; in test [19] it was 2.07; in test [20], 1.36. The values for the z-score in [4] and in test [12] were -0.194 (inactive) and 0.929, respectively.

(Values after PubChem BioAssay.)
